Measured values reported in PubChem BioAssay AID1259400 (National Center for Advancing Translational Sciences (NCATS), 2018).
The campaign covered roughly 350,000 compounds. About 2,100 (0.6%) were called active. Not shown: some 1% with an inconclusive outcome. The sample holds actives, similar compounds and a random draw of the others, so the mix is not that of the screen.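 The calls were made as follows: active = activity change of -60% or lower, but not beyond a set lower limit; inconclusive = change between -60% and -40%, or beyond the set limit; inactive = change above -40%.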

target: Relaxin receptor 1 (Homo sapiens) (UniProt Q9HBX9); experiment: qHTS Assay for Antagonists of the Relaxin Receptor RXFP1; conditions: HEK293-RXFP1, relaxin-stimulated cAMP HTRF, 30 min; at 57.5 µM; active compounds read low
Sequence (Q9HBX9 whole entry, looked up): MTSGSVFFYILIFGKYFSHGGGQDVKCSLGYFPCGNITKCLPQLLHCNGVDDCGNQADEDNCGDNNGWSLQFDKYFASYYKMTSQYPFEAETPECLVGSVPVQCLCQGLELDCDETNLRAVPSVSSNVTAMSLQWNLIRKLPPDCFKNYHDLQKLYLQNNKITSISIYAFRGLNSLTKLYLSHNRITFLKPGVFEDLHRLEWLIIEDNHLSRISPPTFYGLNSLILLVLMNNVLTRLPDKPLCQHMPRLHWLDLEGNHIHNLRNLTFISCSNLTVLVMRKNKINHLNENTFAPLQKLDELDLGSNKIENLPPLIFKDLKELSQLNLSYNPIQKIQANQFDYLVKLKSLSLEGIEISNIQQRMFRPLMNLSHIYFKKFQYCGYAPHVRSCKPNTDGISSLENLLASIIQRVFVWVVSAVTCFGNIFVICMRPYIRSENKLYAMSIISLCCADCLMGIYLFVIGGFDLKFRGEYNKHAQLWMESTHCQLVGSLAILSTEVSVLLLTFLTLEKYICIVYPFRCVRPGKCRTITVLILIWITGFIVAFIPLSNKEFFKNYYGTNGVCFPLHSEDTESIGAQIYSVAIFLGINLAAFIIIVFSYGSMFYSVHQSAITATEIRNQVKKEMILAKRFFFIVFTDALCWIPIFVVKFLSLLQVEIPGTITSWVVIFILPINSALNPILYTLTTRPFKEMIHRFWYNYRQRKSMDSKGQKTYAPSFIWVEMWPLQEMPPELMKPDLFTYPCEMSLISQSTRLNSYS
Excerpt: The relaxin hormone is involved in the variety of biological functions in normal tissues and diseases. The role of relaxin is well-established in female reproduction and parturition, mammary gland and endometrial development, maintenance of myometrial quiescence during pregnancy. Relaxin signaling through its G protein-coupled receptor (GPCR) RXFP1 results in ECM remodeling through regulation of collagen deposition, cell invasiveness, proliferation and overall tissue homeostasis. […] Recombinant human relaxin (rhRlx) is currently being tested in clinical trials as a protective agent in congestive heart failure, in treating severe preeclampsia, and as an anti-fibrotic agent in various organs. […] Upon relaxin binding RXFP1 activation leads to the activation of adenylate cyclase (AC) via G?s. cAMP will activate PKA, which phosphorylates many signaling proteins. Thus, detection of cAMP increase is an easy and reliable indication of relaxin receptor activation. To screen for antagonists of the relaxin receptor, a HEK293T cell line stably transfected with RXFP1 was used. RXFP1 activation by relaxin in presence of various concentrations of tested compounds was assayed by changes in cAMP levels as detected with a time-resolved fluorescence energy transfer (TR-FRET) cAMP detection kit.
For the primary screening, we used HTRF(R) (Homogenous Time-Resolved Fluorescence) cAMP HiRange assay (Cisbio Bioassays, 62AM6PEJ). Presence of cAMP in the cell lysate disrupts binding between the Cryptate-labeled anti-cAMP and d2-labeled cAMP pair, leading to a decrease in TR-FRET signal. The libraries were screened at two doses (57microM and 11microM), followed by a confirmation of the hits at 7-point serial dilution in the range of final concentrations [57microM - 78nM]. Data were normalized to the controls for basal activity (buffer only) and 100% activity (5 nM porcine relaxin). The EC50 values were determined from concentration-response data modeled with the standard Hill equation. NCGC Assay Protocol Summary: HiHEK (Hawaiian HEK293 LGR7 stably transfected with human RXFP1) were grown in the following media: DMEM+10%FBS+Pen/Strep + Geneticin (1mg/ml). For the assay, the cells were seeded in DMEM+Pen/Strep (with no serum & selective antibiotics) at 2,100 cells/ 3microl/well with MultiDrop Combi dispenser (Thermo Scientific, Logan, UT) onto white tissue culture treated solid bottom1536-well plates (Greiner #789173-F) and allowed to attach/recover overnight at 37 degrees C, 5% CO2. Next, 23nl/well of compound solutions in DMSO were transferred into wells with a pintool (Kalypsis, San Diego, CA). […] EC80 (relaxin at 50pM final concentration) was dispensed to the rest of the plate except columns 1&2 which were used as a negative control (EC0, buffer only), 1microl/well also. The cells were stimulated by relaxin in the presence of compounds for 30 minutes at 37 degrees C, 5% CO2. The detection reagents were prepared individually by dilution in Lysis buffer (supplied with the assay kit) just prior to dispensing. 1microl/well of cAMP-d2 and 1microl/well anti-cAMP-Eu3+-Cryptate antibodies were added simultaneously with BioRAPTR FRDtrade mark Workstation (Beckman Coulter). The plates were incubated at ambient temperature for 30 minutes and, then, FRET signal was read on Envision plate reader (PerkinElmer, Waltham, MA), at wavelengths 340nm (excitation), 615nm & 665nm (emission of donor and acceptor channels respectively).
% is scaled to controls: 0 for no effect and ±100 for the full control effect.

SMILES	activity change, negative = inhibition
CN1CCN(c2oc(-c3ccc(COc4ccc(Cl)cc4)o3)nc2C#N)CC1	-10.5% (inactive)
COCCCNC(=O)c1c(NC(=O)c2cc(=O)c3cc(C)c(C)cc3o2)sc2c1CCCC2	-4.73% (inactive)
O=C1CSc2ccc(C(=O)NCc3ccccn3)cc2N1	5.23% (inactive)
CCCNC(=O)CCC(=O)N1Cc2ccccc2Oc2ncccc21	-2.12% (inactive)
Cc1cccc(N2CCN(C3=C(c4ccccc4)C(=O)c4ccccc43)CC2)c1C	-0.811% (inactive)
Cc1c(C)n(Cc2ccc(Cl)cc2)c2ccc(C(=O)N3CCN(c4ccccc4F)CC3)cc12	-18.8% (inactive)
Fc1cnc(N2CCOCC2)nc1NCc1ccccc1	11.7% (inactive)
COc1ccc(CCNC(=O)c2ccc3c(c2)nc(C)n3-c2ccc(Br)cc2)cc1OC	-27.1% (inactive)
CO/N=C(\C(=O)N[C@@H]1C(=O)N2C(C(=O)O)=C(Cn3nnc(C)n3)CS[C@H]12)c1csc(N)n1	10% (inactive)
CCOc1ccc(CNC(=O)C2CCCN(S(=O)(=O)N(CC)c3ccc(OCC)cc3)C2)cc1 (stereo unspecified)	-7.3% (inactive)
Cc1ccc(SCc2c(C(=O)N/N=C/c3cccnc3)nnn2-c2nonc2N)cc1	-106% (active)
COc1cc(CNC2CCCCC2)c(Br)cc1OC1CCCC1	-7.24% (inactive)
CCc1cccc(C)c1Nc1c(-c2ccc(N(C)C)cc2)nc2ncccn12	-15.1% (inactive)
O=C(NNC(=O)C1CCN(c2ncccn2)CC1)c1ccccc1	0.68% (inactive)
O=C(NCCS(=O)(=O)N1CCN(c2ccc(F)cc2)CC1)c1ccccc1Br	-4.07% (inactive)
Cc1ccc(C)c(Cn2c(C(=O)O)c(CNCc3cccs3)c3ccccc32)c1	-81.9% (active)
O=C(CSc1ccc([N+](=O)[O-])cn1)Nc1ccc(N2CCOCC2)cc1	-66.8% (active)
O=C(Nc1nnc(S(=O)(=O)N2CCCc3ccccc32)s1)c1cccc(F)c1	-23.2% (inactive)
Nc1nonc1-n1nnc(C(=O)N/N=C\c2ccncc2)c1CN1CCCCC1	7.31% (inactive)

SMILES	activity change, negative = inhibition
CC(C)(C)NCc1cc(Br)ccc1OC1CCCC1	-6.03% (inactive)
C#CCOc1ccc(/C=C2/C(=O)NN(c3ccccc3)C2=O)cc1OC	-66.6% (active)
CC1=C(c2ccc(C)cc2)S(=O)(=O)NC1=NCCCN1CCN(c2cc(C)ccc2C)CC1	-13.1% (inactive)
O=C(CN1CCOCC1)Nc1cccc([N+](=O)[O-])c1	-13.2% (inactive)
O=c1c(=O)n(Cc2c(F)cccc2Cl)ccn1Cc1ccccc1	-0.809% (inactive)
O=C(Nc1ccccc1Cl)/C(Cl)=C(\Cl)S(=O)c1ccccc1 (stereo unspecified)	-106% (active)
Cc1ccnc(SCC(N)=O)n1	-83.8% (active)
COc1cccc(NC(=O)CSc2nnc(-c3cccnc3)o2)c1	-83.2% (active)
CC(C)OCC(O)CN1CCN(C(c2ccccc2)c2ccccc2)CC1 (stereo unspecified)	-2.44% (inactive)
COc1cc(OC)c(NC(=O)N2CC3CCCN3c3ccccc32)cc1Cl (stereo unspecified)	-23.5% (inactive)
COc1ccccc1Nc1c2c(nc3ccc(NC(=O)/C=C/c4cc(OC)c(OC)c(OC)c4)cc13)CCCC2	5.51% (inactive)
O=C(CN1CCN(c2ccc(Cl)cc2)CC1)c1ccccc1	6.85% (inactive)
O=C(NNc1nc(N2CCCC2)nc(N2CCCC2)n1)c1ccccc1	-63.3% (active)
COc1cc(OC)c(OC)cc1/C=C/c1nc2ccccc2c(=O)n1-c1ccc(Br)c(C)c1	-16.8% (inactive)
CCOC(=O)c1c(C)oc2nc(C)nc(N(CC(C)C)CC(C)C)c12	-27.5% (inactive)
O=S(=O)(NCCS(=O)(=O)N1CCN(c2ccccc2)CC1)c1ccc(F)cc1	-74.9% (active)
CC(=O)c1ccc(N2CCN(c3nc4c(S(=O)(=O)c5ccccc5)nnn4c4ccc(Cl)cc34)CC2)cc1	-10.3% (inactive)
O=C(NC1CC1)c1ccc(-c2ccccc2)cc1	-5.32% (inactive)
CCN(CC)c1cc(NC2CCCCC2)c2c3c(onc13)-c1ccccc1C2=O	-18.9% (inactive)

SMILES	activity change, negative = inhibition
CCOc1ccc(S(=O)(=O)c2cn(Cc3ccccc3)c3ccc(OCC)cc3c2=O)cc1	-11.7% (inactive)
COc1ccc(OC)c(NC(=O)CSC2=Nc3ccccc3C3=NC(CC(=O)NCc4ccc(F)cc4)C(=O)N23)c1 (stereo unspecified)	-11.9% (inactive)
Cc1ccc(N(C(=O)c2snc(C(N)=O)c2N)C(C(=O)NCC2CCCO2)c2c[nH]c3ccccc23)cc1 (stereo unspecified)	-19% (inactive)
O=c1oc2ccccc2c(=O)c2ccccc12	10.6% (inactive)
O=C(CSc1nc2c(c(=O)[nH]1)CN(Cc1ccc(F)cc1)CC2)Nc1ccccc1Cl	-5.69% (inactive)
COC(=O)c1ccc(NC(=O)c2cnn(-c3ccc(Cl)cc3)c2C2CCN(C(=O)OC(C)(C)C)CC2)cc1	-12.3% (inactive)
CCCCN1C(=O)C(C)=C(C)C1OCCc1ccc(OC)c(OC)c1 (stereo unspecified)	-1.03% (inactive)
Cc1cc2c(cc3c(SCc4cccc(Cl)c4)nnc(C)n32)o1	-4.3% (inactive)
CCCc1c2oc(C(=O)O)cc(=O)c2cc2c(=O)cc(C(=O)O)n(CC)c12	-5.22% (inactive)
CCCC12CN3CC(CCC)(CN(C1)C3c1c[nH]c3ccc(OC)cc13)C2=O (stereo unspecified)	-18.6% (inactive)
COc1ccc2c(CNCCc3ccccc3C)c(C(=O)O)n(Cc3ccccc3C)c2c1	-12.7% (inactive)
CCOC(=O)c1c(S(=O)(=O)NCC(=O)Nc2ccc(Cl)c(C(F)(F)F)c2)c(C)n(C)c1C	-8.26% (inactive)
Cc1nnnn1/C(=C\c1ccccc1)C(=O)OCC(=O)N1CC2(C)CC1CC(C)(C)C2 (stereo unspecified)	-62.1% (active)
CCCn1c2ccccc2c2cnn(CC(=O)N3CCCC(C(=O)OCC)C3)c(=O)c21 (stereo unspecified)	3.38% (inactive)
Cc1cc(O)c(C(c2ccccc2)N2CCN(c3ccccc3F)CC2)c(=O)n1Cc1ccco1 (stereo unspecified)	-24.2% (inactive)
Cc1ccccc1CNC(=O)CCC(=O)N1Cc2ccccc2Oc2ncccc21	-120% (active)
CC(OC(=O)CN1C(=O)c2ccccc2C1=O)C(=O)c1ccccc1 (stereo unspecified)	6.31% (inactive)
O=C(Cn1nc(Cc2cccnc2)c2ccccc2c1=O)N1CCN(c2ccccc2F)CC1	5.94% (inactive)
